# Measured values: the supplement of paper PMC6555819
# Tested on: PPARg:RXRa DBDmut IVT, anti-RXR (DBD mutation: RXRa K156A/R161A, NR concentration 270 nM, RXRa partner concentration 90 nM)
# Assay: PBM binding z-score (relative to random genomic background probes); higher = stronger binding; sequences stand for … in GC…GCGATTGACAGCGTAGAATGAAGG
# Method in brief: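 Ligand-free nuclear receptor dimers were bound for 1 h to custom Agilent 4×180K protein-binding microarrays. Detection used antibodies against each partner (one per run). Binding z-scores rest on regression-normalized fluorescence, with random background probes as the reference.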
row,Sequence,PBM binding z-score
1,GATACAGGGTCAAGGCGAGAGTACGCGTATTGAT,2.65
2,CCTCACGGGTCACGAGGTTATAGCACGACGAGCG,1.87
3,ATCTCTAGGTAAAGATAGTTCAGTGATTGCAAAT,2.16
4,TCACCAAGGTGAAGGTCGTTGATCCCTCTGTAGA,2.46
5,GCTGCTGGGTCAACTGATGGTCAGCTAAAGCTCG,3.67
6,TCTTCTAGATCAACAGGAGGTTAAGAAAGATCGA,1.93
7,TCATATAGGTATACAGGTGAAAGTCCGTAAGTTA,2.8
8,CCTGCTAGGTCGATGGTCAGCTAAAGCAGCTCGC,0.713
9,GCTAGCAGGCAATTTGGGTCACTCAATGACGGGC,2.45
10,CGTCCAAGGTCAGAAAGGTCAGTGAATGCCGAGT,1.91
11,AGAATGACGTTATTAAGATCAGGGAATTGCGGTC,-0.6
12,CCGACTGGGGCATAAGGTTACCTTAAGCCAGCCC,2.68
13,ACTTACGGGTGAACGAGGTTATAGCACGCGTATA,2.06
14,AGAATTAGGTTATTAAGATCAGGGAATTGCGGTC,6.63
15,GATACAGGGTCAAGGACAGAGTACGCGTATTGAT,3.11
16,ATCGAAAGGTCGACGAGGCGAGTATACACCGTTT,0.214
17,TGAATGAGGTTATAGATCAGGGAACGTGGCGTCG,1.18
18,CCTAGCCGGCCAGGGTCACTCAAGCATTTCGCTT,-0.601
19,CCTACTGGGCCAACGTCATTGATCAGTCAAAGCA,3.87
20,GCTAGTTGCTCAGTAAAAGGTCACACACCGGTCG,0.44

row,Sequence,PBM binding z-score
1,TCTTGTAGATCAGCGGGTTAAGAAAGCTGGCCAA,1.84
2,ACTAGCTGGCCAAGTTTGGGTCACTCAAACAAAG,-0.306
3,TCTAGTTGGTCAAAGGTCAGACACTCGAAATGCG,3.43
4,ACTAGCAGGCCAAGTTCGGGTCACTCAAACAAAG,0.756
5,CGTCCAAGGTCAATGCTAGTTCAGTGAAAGCATT,2.97
6,CAGTCTAGGTCAGGGCCAGTATAGGAGGAACGTT,5.44
7,TCGAGTAGGTTACCAATGGGGCATTCAACTTTCT,3.18
8,TGAGTGAGGTTAAAGATCAGGGAACGTGGCGTCG,0.116
9,AGAAGGAGGTTACCAAAGATCAGGGAAACGCTTG,2.51
10,GCTAGTAGGCCATTTGGGTCACTCAATGACGGGC,5.94
11,ACAGACAGGTGATGAAGGTCACTCAGGCTATCAT,0.771
12,ACTTACGGGTCAACCAGGTTATAGCACGCGTATA,3.23
13,TCTTGAAGATCAAGCAGGTTAAGAAAGCCTGAGT,1.28
14,TGAATGGGGTTATAAGATCAGGGAACGTTGCAAA,2.58
15,ATATGTAGGTTATCTGGTCATTCAGTTTGCGCAT,7.43
16,ACTAGCAGGCCAAGTTTGAGTCACTCAAACAAAG,0.376
17,CCTCCTGGGCCATTCAGAGGTCATTGATCATATG,0.035
18,CCTAGCAGGACAATCTGGGTCACTCAAGGCTTGA,4.78
19,TCATATAGGTAATACAGGTGAAAGTAGGCATCTA,3.97
20,CGTCACAGTTCAACTAAGGTAACGTAAAGCACGC,0.343
